Results filed as inconclusive are left out. Active and inactive are the calls of the source. Unless noted, calls follow the shape of the dose curve; as a rule, active = well fitted curve in the direction sought with a large enough effect in the repeat runs; inconclusive = weak or mixed curves; inactive = no such curve, though single readings can be large; an effect the other way counts as inactive or inconclusive.
What was measured:
[1] = qHTS assay to identify small molecule agonists of the estrogen related receptor signaling pathway with the pleiotropic PPARgamma coactivator (PGC) (AID 1224823)
In short: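 Luminescence from One-Glo reagent (30 min, room temperature) was read after 18 h compound treatment at 37 C of PGC/ERR cells plated 6 h beforehand; compounds delivered in DMSO by pin tool.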

[2] = qHTS assay to identify small molecule antagonists of the estrogen related receptor (ERR) signaling pathway from Tox21 library - cell viability counter screen (AID 1224834); also: nearly all actives have a fitted effect of over 30% in size
In short: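 In this quantitative HTS format, ERR cells receive compounds in DMSO and are incubated for 17.5 h at 37 C. Live-cell protease activity is then detected with CellTiter-Fluor.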

[3] = target: Luciferin 4-monooxygenase (Photinus pyralis) (UniProt P08659); assay: qHTS assay to identify small molecule inhibitors of firefly luciferase (AID 1224835); also: nearly all actives have a fitted effect of over 25% in size
In short: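 Inhibition of purified Photinus luciferase is measured by luminescence. Substrate levels (D-luciferin, ATP) sit at their KM values. Each compound is tested in a concentration series.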

[4] = qHTS assay to identify small molecule agonists of the constitutive androstane receptor (CAR) signaling pathway - cell viability counter screen (AID 1224836); also: nearly all actives have a fitted effect of over 45% in size
In short: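 Fluorescence from CellTiter-Fluor indicates live cells after 23 h exposure. The human hepatoma line expresses hCAR and a CYP2B6-2.2kb reporter. Incubation medium contains 0.75 uM PK11195 (final).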

[5] = qHTS assay to identify small molecule antagonists of the constitutive androstane receptor (CAR) signaling pathway - cell viability counter screen (AID 1224837); also: nearly all actives have a fitted effect of over 45% in size
In short: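 In quantitative HTS format, compounds at 15 concentrations were applied to HepG2 cells double-transfected with hCAR and CYP2B6-2.2kb under 50 nM CITCO stimulation; live-cell protease activity was read after 23 hr via CellTiter-Fluor.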

[6] = target: Nuclear receptor subfamily 1 group I member 3 (Homo sapiens) (UniProt Q14994); assay: qHTS assay to identify small molecule antagonists of the constitutive androstane receptor (CAR) signaling pathway (AID 1224838); also: nearly all actives have a fitted effect of over 40% in size
In short: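 CITCO-stimulated (50 nM final) HepG2 cells stably transfected with hCAR and CYP2B6-2.2kb luciferase were exposed to compounds at 15 concentrations for 24 h at 37 C/5% CO2. A luciferase reagent was added and luminescence recorded after 30 min.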

[7] = target: Nuclear receptor subfamily 1 group I member 3 (Homo sapiens) (UniProt Q14994); assay: qHTS assay to identify small molecule agonists of the constitutive androstane receptor (CAR) signaling pathway (AID 1224839);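 also: HepG2 cells stably carrying human CAR and a CYP2B6 luciferase reporter; nearly all actives have a fitted effect of over 15% in size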
In short: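 Stable hCAR/CYP2B6-2.2kb HepG2 line in DMEM with 10% FBS; compounds (15 concentrations) and 0.75 uM PK11195 final, 24 h at 37 C/5% CO2, then ONE-Glo luminescence after 30 min.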

[8] = qHTS assay to identify small molecule antagonists of the estrogen related receptor signaling pathway with the pleiotropic PPARgamma coactivator (PGC) from Tox21 10K library - cell viability counter screen (AID 1224840; active = well fitted cell-killing curve with a large enough effect in the repeat runs, not every such curve was filed as active; also: nearly all actives have a fitted effect of over 40% in size)
In short: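 Viability counter screen, PGC/ERR cells: 17.5 h compound exposure at 37 C, CellTiter-Fluor fluorescence endpoint.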

[9] = qHTS assay to identify small molecule antagonists of the estrogen related receptor signaling pathway with the pleiotropic PPARgamma coactivator (PGC) from Tox21 10K library (AID 1224841; call rule not given here; also: actives are mostly falling curves and most rising ones were filed inactive; nearly all actives have a fitted effect of over 50% in size)
In short: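 In the PGC/ERR line, DMSO solutions of test chemicals are pin-delivered to 2,000 cells/well six hours after dispensing. Following eighteen hours' incubation, One-Glo reagent is added and luminescence recorded.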

[10] = qHTS assay to identify small molecule agonists of the estrogen related receptor signaling pathway with the pleiotropic PPARgamma coactivator (PGC) from Tox21 10K library (AID 1224842); also: nearly all actives have a fitted effect of over 15% in size
In short: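 Luminescence from One-Glo (30 min, room temperature) measured after PGC/ERR cells had 18 h at 37 C with pinned compound (23 nL in DMSO). Cells had been seeded at 2,000 per well and pre-incubated 6 h.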

[11] = target: Thyrotropin receptor (Homo sapiens) (UniProt P16473); assay: qHTS assay to identify small molecule agonists of the thyroid stimulating hormone receptor (TSHR) signaling pathway (AID 1224843; calls by dose curve; also: nearly all actives have a fitted effect of over 45% in size)
In short: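 Agonist activity read as cAMP rise via d2/cryptate HTRF competition, 1 h room-temperature detection, in HEK293 cells expressing TSHR. Fifteen-point titrations, each run in triplicate, with a 30 min room-temperature incubation beforehand.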

[12] = qHTS assay to identify small molecule agonists of the hypoxia (HIF-1) signaling pathway - cell viability counter screen (AID 1224844; calls by dose curve; also: nearly all actives have a fitted effect of over 50% in size)
In short: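 Same wells as the HIF-1 reporter screen; ME-180 cells carrying HRE-bla, 17 hr treatment at 37C; CellTiter-Glo luminescence read after 30 min at room temperature.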

[13] = qHTS assay to identify small molecule agonists of H2AX (AID 1224845; active = well fitted activation curve with a large enough effect in the signal ratio in the repeat runs, not every such curve was filed as active; the % refers to the signal ratio)
In short: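 Phospho-H2AX Ser139 measured by HTRF (ex 320 nm; em 665 and 620 nm) after 24 hr antibody incubation. Compounds, 15 concentrations, 0.76% DMSO, were applied to CHO-K1 cells for 3hr at 37C before lysis.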

[14] = qHTS assay to identify small molecule agonists of H2AX - cell viability counter screen (AID 1224847; calls by dose curve; also: top concentration of the series differs between compounds; nearly all actives have a fitted effect of over 30% in size)
In short: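 Viability of CHO-K1 (wild type) cells after 3 hr compound exposure was measured by CellTiter-Glo luminescence.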

[15] = qHTS assay to identify small molecule antagonists of the estrogen related receptor (ERR) signaling pathway from Tox21 library (AID 1224848); also: nearly all actives have a fitted effect of over 50% in size
In short: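 Luciferase luminescence (ONE-Glo, 30 min room temperature) was the read-out. Cells of the NTP-supplied ERR line, 2,000 per well, were given 6 h at 37 C before compound addition in DMSO and 18 h exposure at 37 C.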

[16] = qHTS assay to identify small molecule agonists of the estrogen related receptor (ERR) signaling pathway from Tox21 library (AID 1224849; calls by dose curve; also: nearly all actives have a fitted effect of over 15% in size); settings: ERR reporter cell line, ONE-Glo luciferase, 18 h
In short: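 Reporter cells (ERR, NTP source) treated with Tox21 10K compounds 18 h, 37 C. Readout: ONE-Glo luminescence, 30 min RT.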

[17] = qHTS RealTime-Glo MT Cell Viability Assay in HepG2 cells - 24 hour (AID 1224867); also: nearly all actives have a fitted effect of over 50% in size
In short: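 Viability was tracked continuously by NanoLuc luminescence from prosubstrate reduced by living HepG2 cells, at successive time points over 40 h of compound exposure. Cells with reagent were preincubated 5 h at 37 °C before compound addition.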

[18] = A CellTox Green Cytotoxicity Assay to monitor cytotoxicity in HEK293 cells - 0 hour (AID 1224869); also: nearly all actives have a fitted effect of over 50% in size
In short: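 Homogeneous no-lysis format: HEK293 cell suspension mixed with CellTox Green reagent, seeded, incubated 5 h at 37 C/5% CO2, then dosed by pintool with compound in DMSO.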

[19] = qHTS RealTime-Glo MT Cell Viability Assay in HEK293 cells - 32 hour (AID 1224868)
In short: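 Viability tracked continuously by luminescence as live cells reduce a prosubstrate for NanoLuc; HEK293 cells preincubated 5 h, compound-treated at 37 C, and read at 0, 8, 16, 24, 32 and 40 h.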

[20] = qHTS assay to identify small molecule agonists of the hypoxia (HIF-1) signaling pathway (AID 1224846; active = well fitted activation curve with a large enough effect in the signal ratio in the repeat runs, not every such curve was filed as active; the % refers to the signal ratio)
In short: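 In ME-180 cells bearing an HRE-bla construct, 17 h treatment with DMSO-dissolved compounds at 37C was followed by CCF4-AM loading to quantify reporter induction.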

[21] = at 92.4 µM (top of the series) unless noted
% is scaled to controls: 0 for no effect and ±100 for the full control effect.

Sequence of Luciferin 4-monooxygenase (Photinus pyralis) (P08659 whole entry, looked up): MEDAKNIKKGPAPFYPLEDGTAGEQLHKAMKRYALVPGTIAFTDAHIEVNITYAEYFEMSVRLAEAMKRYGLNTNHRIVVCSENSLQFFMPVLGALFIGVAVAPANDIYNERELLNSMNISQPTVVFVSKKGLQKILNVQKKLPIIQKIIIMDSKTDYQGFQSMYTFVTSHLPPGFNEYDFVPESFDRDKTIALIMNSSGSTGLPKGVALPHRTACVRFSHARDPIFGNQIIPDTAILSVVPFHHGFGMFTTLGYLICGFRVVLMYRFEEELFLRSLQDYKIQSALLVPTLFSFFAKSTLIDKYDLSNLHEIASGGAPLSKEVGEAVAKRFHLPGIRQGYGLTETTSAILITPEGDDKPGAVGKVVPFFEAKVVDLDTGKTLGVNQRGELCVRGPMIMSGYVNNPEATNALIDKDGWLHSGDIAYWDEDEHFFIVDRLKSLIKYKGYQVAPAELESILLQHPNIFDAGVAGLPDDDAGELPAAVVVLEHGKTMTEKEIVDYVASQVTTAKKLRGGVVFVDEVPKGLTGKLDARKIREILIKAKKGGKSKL
Sequence of Thyrotropin receptor (Homo sapiens) (P16473 whole entry, looked up): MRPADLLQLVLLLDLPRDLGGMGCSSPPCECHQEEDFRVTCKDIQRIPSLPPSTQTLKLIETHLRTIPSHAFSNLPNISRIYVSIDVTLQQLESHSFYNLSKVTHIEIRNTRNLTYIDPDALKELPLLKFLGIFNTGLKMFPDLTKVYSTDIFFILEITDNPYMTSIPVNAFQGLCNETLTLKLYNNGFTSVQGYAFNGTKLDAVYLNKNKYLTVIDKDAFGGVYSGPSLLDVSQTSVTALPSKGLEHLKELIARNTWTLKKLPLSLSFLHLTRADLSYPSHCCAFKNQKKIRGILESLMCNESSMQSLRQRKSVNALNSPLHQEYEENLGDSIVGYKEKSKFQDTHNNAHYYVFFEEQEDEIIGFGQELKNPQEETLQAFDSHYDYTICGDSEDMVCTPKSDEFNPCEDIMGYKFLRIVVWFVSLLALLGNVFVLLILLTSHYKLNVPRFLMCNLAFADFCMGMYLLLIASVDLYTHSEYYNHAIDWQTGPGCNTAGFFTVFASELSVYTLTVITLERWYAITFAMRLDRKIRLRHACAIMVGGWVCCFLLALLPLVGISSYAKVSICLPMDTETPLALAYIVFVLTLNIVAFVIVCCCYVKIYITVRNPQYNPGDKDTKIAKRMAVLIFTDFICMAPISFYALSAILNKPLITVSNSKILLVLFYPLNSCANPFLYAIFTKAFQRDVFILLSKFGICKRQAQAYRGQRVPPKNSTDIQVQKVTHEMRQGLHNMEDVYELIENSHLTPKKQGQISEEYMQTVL
Sequence of Nuclear receptor subfamily 1 group I member 3 (Homo sapiens) (Q14994 whole entry, looked up): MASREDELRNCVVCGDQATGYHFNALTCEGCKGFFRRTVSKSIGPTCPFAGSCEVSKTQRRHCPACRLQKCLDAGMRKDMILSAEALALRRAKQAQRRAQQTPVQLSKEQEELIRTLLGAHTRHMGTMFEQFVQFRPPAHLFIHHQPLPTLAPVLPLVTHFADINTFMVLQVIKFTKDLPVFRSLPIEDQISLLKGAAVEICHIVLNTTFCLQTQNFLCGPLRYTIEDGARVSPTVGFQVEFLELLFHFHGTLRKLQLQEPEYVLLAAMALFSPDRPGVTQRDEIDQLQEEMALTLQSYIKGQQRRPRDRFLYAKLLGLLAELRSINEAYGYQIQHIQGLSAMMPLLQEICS

Cc1ccc(=O)n(-c2ccccc2)c1
inactive: outcome [1] | Potency [2] | Potency [3] | Potency [4] | Potency [5] | Potency [6] | Potency [7] | Potency [8] | Potency [9] | outcome [10] | Potency [11] | Potency [12] | outcome [13] | Potency [14] | Potency [15] | activity change, positive = activation [16, 21] -0.153% [at 42.5 µM] | Potency [17] | Potency [18]

CCn1nc(C(=O)O)c(=O)c2cc3c(cc21)OCO3
inactive: outcome [1] | Potency [2] | Potency [3] | Potency [4] | Potency [5] | Potency [6] | Potency [8] | Potency [9] | outcome [10] | Potency [11] | Potency [12] | outcome [13] | Potency [14] | Potency [15] | activity change, positive = activation [16, 21] 7.18% [at 42.5 µM] | Potency [17] | Potency [19] | Potency [18]

CCn1ccnc1CC1COc2ccccc2O1 (stereo not given)
inactive: outcome [1] | Potency [2] | Potency [4] | Potency [5] | Potency [6] | Potency [7] | Potency [8] | Potency [9] | outcome [10] | Potency [11] | outcome [13] | Potency [14] | Potency [15] | Potency [17] | Potency [19] | Potency [18]

O=C(O)CN(CCOCCOCCN(CC(=O)O)CC(=O)O)CC(=O)O
inactive: outcome [1] | viability change, negative = cytotoxic [2] 1.46% [at 0.349 µM] | activity change, negative = inhibition [3] 0.561% [at 0.435 µM] | viability change, negative = cytotoxic [4] -0.739% [at 0.349 µM] | activity change, negative = cytotoxicity [5] 4% [at 0.349 µM] | viability change, negative = cytotoxic [8] -9.4% [at 0.349 µM] | activity, negative = inhibition [9] 5.6% [at 0.349 µM] | activation [10] -0.694% [at 0.349 µM] | activation [11] -8.79% [at 0.349 µM] | activity change, negative = cytotoxicity [12] -1.26% [at 0.29 µM] | activation (H2AX phosphorylation) [13] -0.327% [at 0.582 µM] | activity change, negative = cytotoxicity [14] 3.97% [at 0.582 µM] | activity, negative = inhibition [15] 2.61% [at 0.349 µM] | activity change, positive = activation [16, 21] 1.46% [at 0.349 µM] | activity change, negative = cytotoxicity [17] -0.276% [at 0.29 µM] | activity change, negative = cytotoxic [19] 6.99% [at 0.29 µM] | cytotoxicity [18] 0.267% [at 0.29 µM]

COC(=O)[C@@H](N)Cc1ccc(O)c(O)c1
inactive: outcome [1] | Potency [2] | Potency [3] | Potency [4] | Potency [5] | Potency [8] | Potency [9] | outcome [10] | Potency [11] | Potency [12] | outcome [20] | Potency [14] | Potency [15] | activity change, positive = activation [16, 21] 6.86% [at 42.5 µM] | Potency [17] | Potency [19] | Potency [18]

C=C(C)C(=O)OCCCCCCCC(C)C
inactive: Potency [2] | Potency [3] | Potency [4] | Potency [5] | Potency [6] | Potency [7] | Potency [8] | Potency [9] | outcome [10] | Potency [11] | Potency [12] | outcome [13] | outcome [20] | Potency [14] | Potency [15] | activity change, positive = activation [16, 21] 2.01% | Potency [17] | Potency [19] | Potency [18]

Nc1c2c(nc3ccccc13)CCCC2O (stereo not given)
inactive: outcome [1] | Potency [2] | Potency [3] | Potency [4] | Potency [5] | Potency [6] | Potency [7] | Potency [8] | Potency [9] | outcome [10] | Potency [11] | Potency [12] | outcome [13] | Potency [14] | Potency [15] | activity change, positive = activation [16, 21] 0.138% [at 42.5 µM] | Potency [17] | Potency [19] | Potency [18]

CC1(C)CO[C@@H](CC(=O)O)CN1
inactive: Potency [2] | Potency [3] | Potency [4] | Potency [5] | Potency [6] | Potency [7] | Potency [8] | Potency [9] | outcome [10] | Potency [11] | Potency [12] | outcome [13] | outcome [20] | Potency [14] | Potency [15] | activity change, positive = activation [16, 21] 0.501% [at 42.5 µM] | Potency [17] | Potency [19] | Potency [18]

CCCC(=O)O[C@]1(C(=O)CO)CC[C@H]2[C@@H]3CCC4=CC(=O)CC[C@]4(C)[C@H]3[C@@H](O)C[C@@]21C
inactive: Potency [2] | Potency [3] | Potency [4] | Potency [5] | Potency [6] | Potency [7] | Potency [8] | Potency [9] | outcome [10] | Potency [11] | Potency [12] | outcome [13] | outcome [20] | Potency [14] | Potency [15] | activity change, positive = activation [16, 21] -12.3% [at 42.5 µM] | Potency [17] | Potency [19] | Potency [18]

COCCc1ccc(OCC(O)CNC(C)C)cc1 (stereo not given)
inactive: outcome [1] | Potency [2] | Potency [3] | Potency [4] | Potency [5] | Potency [6] | Potency [7] | Potency [8] | Potency [9] | outcome [10] | Potency [11] | Potency [12] | outcome [13] | Potency [14] | Potency [15] | activity change, positive = activation ([16]; at 42.5 µM (top of the series)) 5.48% | activity change, positive = activation ([16]; at 92.4 µM (top of the series)) -13% | Potency [17] | Potency [18]

CCO/C([O-])=N/c1c[n+](N2CCOCC2)no1
inactive: outcome [1] | Potency [2] | Potency [4] | Potency [5] | Potency [8] | Potency [9] | outcome [10] | Potency [11] | outcome [13] | Potency [14] | Potency [15] | activity change, positive = activation [16, 21] 0.723% [at 42.5 µM] | Potency [17] | Potency [19] | Potency [18]

CC(NC(CCc1ccccc1)C(=O)O)C(=O)N1C(=O)N(C)CC1C(=O)O (stereo not given)
inactive: Potency [2] | Potency [3] | Potency [4] | Potency [5] | Potency [6] | Potency [7] | Potency [8] | Potency [9] | outcome [10] | Potency [11] | Potency [12] | outcome [13] | outcome [20] | Potency [14] | Potency [15] | activity change, positive = activation [16, 21] 2.19% [at 42.5 µM] | Potency [17] | Potency [19] | Potency [18]
